Inconclusive results are not listed. The source made the active and inactive calls. The call rests on the fitted dose curve; in most records, active means well fitted curve in the direction sought with a large enough effect; inconclusive means small, poorly fitted or top-dose-only effect, or another doubt; inactive means no such curve, though single readings can be large; an effect the other way counts as inactive or inconclusive.
Experiments:
[1] = Cell Viability - LYMP2-005 (AID 967); further: series mostly up to about 92 µM
Summary of the method: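 Acute cytotoxicity is scored as a concentration-dependent drop in intracellular ATP in human lymphoblastoid LYMP2-005 cells after 24 h compound treatment. ATP is quantified by luciferase luminescence, and AC50 is derived by Hill-equation modelling.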

[2] = Cell Viability - LYMP2-013 (AID 970); further: series mostly up to about 92 µM; nearly all actives have a fitted effect of over 55% in size
Summary of the method: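 qHTS; 2500 lymphoblastoid cells/well; 5 hr 37 C settle; cpd 24 hr 37 C; CellTiter-Glo, 30 min RT; luminescence. AC50 = Hill fit.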

[3] = Cell Viability - LYMP2-021 (AID 974);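 further: compound exposure lasts 24 hours at 37 °C; nearly all actives have a fitted effect of over 55% in size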
Summary of the method: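 Plate 2500 lymphoblastoid cells per well and incubate 5 hr at 37 C. Add compounds over a concentration range and incubate 24 hr at 37 C. Add CellTiter-Glo, wait 30 min at room temperature, read luminescence.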

[4] = Cell Viability - LYMP2-006 (AID 978); further: series mostly up to about 92 µM; nearly all actives have a fitted effect of over 60% in size
Summary of the method: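 Cells are seeded at 2500 per well and rested 5 hr at 37 C. Compounds are added across a concentration series for 24 hr at 37 C, after which ATP is quantified by luciferase luminescence.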

[5] = Cell Viability - LYMP2-007 (AID 979);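 further: cells exposed to compound for 24 h before reading; nearly all actives have a fitted effect of over 60% in size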
Summary of the method: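 Luminescent ATP signal (CellTiter-Glo) serves as the viability read-out after 24 hr compound treatment of lymphoblastoid cells in complete medium at 37 C. Concentration-response data were fitted to the Hill equation to give AC50 values.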

[6] = Cell Viability - LYMP2-008 (AID 980); further: nearly all actives have a fitted effect of over 60% in size
Summary of the method: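 qHTS, human lymphoblastoid line, 2500 cells/well; 5 hr preincubation, 24 hr compound, 37 C. CellTiter-Glo ATP luminescence. AC50 via Hill equation. Tetraoctylammonium bromide positive control.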

[7] = Cell Viability - LYMP2-020 (AID 986); further: series mostly up to about 92 µM; nearly all actives have a fitted effect of over 55% in size
Summary of the method: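 Luminescent ATP signal (CellTiter-Glo, 30 min at room temperature) is the read-out after 24 h compound treatment of lymphoblastoid cells at 37 C. AC50 values come from Hill-equation fits across concentrations.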

[8] = Cell Viability - LYMP2-022 (AID 987); further: nearly all actives have a fitted effect of over 55% in size
Summary of the method: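 qHTS: human lymphoblastoid cells 2500/well; 5 hr 37 C; cpd added; 24 hr 37 C; CellTiter-Glo, 30 min RT; luminescence. AC50 via Hill fit; tetraoctylammonium bromide positive ctrl.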

[9] = Cell Viability - LYMP2-011 (AID 969); further: nearly all actives have a fitted effect of over 60% in size
Summary of the method: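 2500 cells/well, 5 hr 37 C; compound added, 24 hr 37 C; CellTiter-Glo 30 min RT; luminescence. qHTS concentration-response, Hill-equation AC50. Tetraoctylammonium bromide positive control.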

[10] = Cell Viability - LYMP2-015 (AID 971); further: nearly all actives have a fitted effect of over 55% in size
Summary of the method: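 Luminescent ATP read-out (CellTiter-Glo) served as the viability measure after lymphoblastoid cells were exposed to compounds for 24 hours at 37 C. Concentration-response data were fitted with the Hill equation to give AC50.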

[11] = Cell Viability - LYMP2-017 (AID 972)
Summary of the method: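 2500 cells/well, 5 h 37 C; cpd 24 h 37 C in complete medium; CellTiter-Glo, 30 min RT; luminescence (ATP). AC50 via Hill fit, qHTS.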

[12] = Cell Viability - LYMP2-019 (AID 973); further: nearly all actives have a fitted effect of over 55% in size
Summary of the method: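 Luminescent ATP read-out (CellTiter-Glo, 30 min room temperature) served as the viability measure after 24 hr treatment of lymphoblastoid cells at 37 C. Concentration-response data were fitted to the Hill equation for AC50.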

[13] = Cell Viability - LYMP2-023 (AID 975)
Summary of the method: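 2500 cells/well, 5 hr 37 C; cpd 24 hr 37 C; CellTiter-Glo, 30 min RT; luminescence. qHTS conc-response, Hill fit -> AC50. Pos ctrl tetraoctylammonium bromide.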

[14] = Cell Viability - LYMP2-025 (AID 976); further: series mostly up to about 92 µM
Summary of the method: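 Seed 2500 LYMP2-025 cells/well; 5 hr at 37 C; add compound; 24 hr at 37 C; add CellTiter-Glo; 30 min RT; read luminescence. AC50 from Hill-modelled concentration-response.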

[15] = Cell Viability - LYMP2-002 (AID 977);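 further: series mostly up to about 92 µM; compound exposure lasted 24 h at 37 °C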
Summary of the method: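 Human lymphoblastoid LYMP2-002 cells, 2500 per well, exposed to compounds for 24 h at 37 C in complete medium; viability read as intracellular ATP by CellTiter-Glo luminescence, AC50 from Hill fits.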

[16] = Cell Viability - LYMP2-010 (AID 981); further: nearly all actives have a fitted effect of over 55% in size
Summary of the method: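 Luminescent ATP signal (CellTiter-Glo) served as the viability read-out. Cells of the human lymphoblastoid line were treated with compound over a concentration range for 24 hours at 37 C, and AC50 values came from Hill-equation modeling.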

[17] = Cell Viability - LYMP2-012 (AID 982)
[18] = Cell Viability - LYMP2-014 (AID 983); further: series mostly up to about 92 µM; nearly all actives have a fitted effect of over 50% in size
Summary of the method: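 Luminescent ATP signal (CellTiter-Glo, 30 min at room temperature) serves as the viability read-out after 24 hr compound exposure at 37 C. Cells were seeded at 2500 per well and settled 5 hr beforehand.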

[19] = Cell Viability - LYMP2-016 (AID 984); further: nearly all actives have a fitted effect of over 55% in size
Summary of the method: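 Cells were seeded at 2500 per well and rested 5 hr before a 24 hr compound exposure at 37 C. Viability was then gauged as cellular ATP by luciferase luminescence, with AC50 values fitted to the Hill equation.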

[20] = Cell Viability - LYMP2-018 (AID 985); further: nearly all actives have a fitted effect of over 50% in size
Summary of the method: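 Luminescent ATP signal (CellTiter-Glo, read after 30 min at room temperature) reports viable cells after 24 hr compound treatment at 37 C. Concentration-response data were fitted to the standard Hill equation for AC50.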

Measured: outcome

O=C1c2cccc(O)c2C(=O)c2c(O)cccc21
inactive: [1] | [2] | [3] | [4] | [5] | [6] | [7] | [8]

O=C1C(c2[nH]c3ccccc3c2O)=Nc2ccccc21
inactive: all assays above

CC(=O)Nc1ccccc1
inactive: all assays above

C=CCNC(N)=S
inactive: all assays above

CC(=O)Nc1ccc(C(=O)O)cc1
not listed: [10]
inactive: all other assays above

O=C(O)CCCCC1CCSS1 (configuration not stated)
inactive: all assays above

CC(=O)OCC(COC(C)=O)OC(C)=O
inactive: all assays above

Cc1cc(C)nc(NS(=O)(=O)c2ccc(N)cc2)n1
inactive: all assays above

CCN(CC)C(=O)c1cccc(C)c1
inactive: all assays above

CCCCCC(N)=O
inactive: all assays above

Cc1c(N(C)C)c(=O)n(-c2ccccc2)n1C
inactive: all assays above

FC(F)(F)C(Cl)Br (configuration not stated)
inactive: all assays above

CC(=O)Nc1cccc(O)c1
inactive: all assays above

CCCCOC(=O)c1ccc(N)cc1
inactive: all assays above

CC(=O)NS(=O)(=O)c1ccc(N)cc1
inactive: all assays above

Nc1ccc(S(=O)(=O)c2ccc(N)cc2)cc1
inactive: all assays above

O=C(c1ccccc1)C(O)c1ccccc1 (configuration not stated)
inactive: all assays above

Cc1cc(=O)[nH]c(=S)[nH]1
inactive: all assays above

CCCC(O)C(CC)CO (configuration not stated)
inactive: all assays above

CC1CC(OC(=O)c2ccccc2O)CC(C)(C)C1 (configuration not stated)
inactive: all assays above

CCCCCCCC(=O)OCC(COC(=O)CCCCCCC)OC(=O)CCCCCCC
inactive: all assays above

COc1ccc(O)cc1
inactive: all assays above

— PubChem BioAssay (NCATS)
